Source: PubChem BioAssay (National Center for Advancing Translational Sciences (NCATS))
Rows were chosen to be rich in hits. Some 7.3% of all compounds tested hit in one or more screens of this group.
NPC1 promoter act: activators of NPC1 promoter. Huh7 NPC1 promoter luciferase reporter, 24 h. Potency, µM (doses to about 9.22 µM), for the others: at the top dose activation, hits mostly activators. AID 485313. 2.4% of 320,000 active; note: % of control where 0% means no effect; nearly all actives have a fitted effect of over 60% in size
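In 1536-well qHTS, Huh7 cells harboring an NPC1 promoter–luciferase construct received compound for 24 h; activation was quantified by luminescence following luciferase reagent addition.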
ELG1 genotox: inducers of genotoxicity in HEK293T ELG1-luciferase cells. 1.3% of 330,000 active. Potency, µM (top dose mostly 46 µM), for the others: top-dose activity change, positive = activation, actives largely listed as activators. AID 504466. HEK293T ELG1-luciferase reporter, luminescence, 16 h; note: % of control where 0% means no effect; nearly all actives have a fitted effect of over 60% in size
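Quantitative HTS format in 1536-well plates. HEK293T ELG1-luciferase reporter cells receive test compound and are incubated 16 hr at 37 °C, 5% CO2; ONE-Glo added, 30 min room temperature, then luminescence read.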
SMN2 splice enh: enhancers of SMN2 splice variant expression; HEK293 SMN2-luciferase splicing reporter, luminescence, 30-36 h; Potency, µM (highest dose often 46.1 µM), for the others: top-dose activity change, positive = activation, most hits filed as activators; 2.8% of 210,000 active; AID 1458; note: % of control where 0% means no effect; nearly all actives have a fitted effect of over 55% in size
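qHTS luciferase splicing reporter: luminescence rises when SMN2 exon 7 is included in transfected HEK293 cells. Compound exposure lasted 30-36 h at 37C, with 4.5 mM final sodium butyrate as control, followed by a ONE-Glo read.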
KinaseGlo FLuc: Kinase-Glo luciferase inhibition (counter-screen) | Kinase-Glo luciferase, ATP luminescence, 8 min | AID 1379 | Potency, µM (series often up to 38.3 µM), for inactives: at the highest dose activity change, negative = inhibition, usual class: inhibitors | 0.28% of 200,000 active; note: % is set by controls: 0 for no effect and ±100 for the full control effect; nearly all actives have a fitted effect of over 60% in size
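Luminescence was the read-out, taken after 8-minute incubation at ambient temperature. Luciferase turned over luciferin with 10 uM ATP in imidazole pH 7.2 buffer containing KCl, MgCl2, Tween 20 and BSA.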
Rab9 promoter act: activates the Rab9 promoter; Huh7 Rab9 promoter-luciferase reporter, luminescence, 24 h; Potency, µM (top dose mostly 9.22 µM), for the others: at the top dose activation, negative = inhibition, hits mostly activators; 2.8% of 320,000 active; note: % of control where 0% means no effect; nearly all actives have a fitted effect of over 60% in size
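Rab9 promoter-driven luciferase in stably transfected Huh7 cells; 1500 cells/well rested 2 h, exposed to compound in DMSO for 24 h at 37 °C, 5% CO2. Luminescence read 10 min after adding luciferase reagent at ambient temperature.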
FLuc counter: counter-screen for miR-21 project: firefly luciferase inhibitors or activators | P08659 | purified FLuc, Km substrates, luminescence inhibition | Potency, µM (top dose mostly 57.5 µM), for the others: at the top dose activity change, negative = inhibition, hits mostly inhibitors | 6.9% of 360,000 active | AID 588342;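 note: plate controls were vehicle for no effect and reference inhibitor for full effect; nearly all actives have a fitted effect of over 55% in size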
Target sequence (P08659 whole entry, looked up): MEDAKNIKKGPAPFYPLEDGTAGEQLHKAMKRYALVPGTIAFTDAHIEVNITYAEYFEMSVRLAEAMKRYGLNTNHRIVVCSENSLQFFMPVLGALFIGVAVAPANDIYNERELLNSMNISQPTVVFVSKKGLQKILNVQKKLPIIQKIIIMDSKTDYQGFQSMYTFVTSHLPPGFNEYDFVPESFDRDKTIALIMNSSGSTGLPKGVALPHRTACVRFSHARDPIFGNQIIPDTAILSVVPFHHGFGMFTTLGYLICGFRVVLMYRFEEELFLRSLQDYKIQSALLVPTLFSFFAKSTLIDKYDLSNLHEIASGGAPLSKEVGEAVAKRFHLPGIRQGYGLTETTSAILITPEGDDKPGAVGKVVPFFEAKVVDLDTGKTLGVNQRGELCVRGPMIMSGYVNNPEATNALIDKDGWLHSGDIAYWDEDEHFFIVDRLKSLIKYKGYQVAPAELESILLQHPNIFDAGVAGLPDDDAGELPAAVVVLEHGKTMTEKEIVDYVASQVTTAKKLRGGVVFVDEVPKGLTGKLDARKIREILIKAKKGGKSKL
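Purified P. pyralis luciferase (10nM final) with 10uM D-luciferin and 10uM ATP (Km levels) in 50mM Tris acetate pH 7.5, 10mM Mg acetate, 0.01% Tween-20, 0.05% BSA; qHTS 6-point titration, ~60 µM downward; luminescence read.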
* = called active by the depositor; ? = inconclusive; nt = not tested or not shown; [ ] = remark or other dose. Calls come from the whole dose curve; as a rule, active = well fitted curve in the direction sought with a large enough effect; inconclusive = small, poorly fitted or top-dose-only effect, or another doubt; inactive = no such curve, though single readings can be large; an effect the other way counts as inactive or inconclusive. Potency is the fitted concentration of half-maximal effect.

SMILES | NPC1 promoter act | ELG1 genotox | SMN2 splice enh | KinaseGlo FLuc | Rab9 promoter act | FLuc counter
CCC(C)NC(=O)c1ccc(NS(=O)(=O)c2ccc3[nH]c(=O)[nH]c3c2)cc1 (centres undefined) | 13% | ? | nt | nt | 1% | 17µM*
O=C(Nc1ccc2oc(-c3cccc(F)c3)nc2c1)c1ccccc1F | ? | 21µM* | -3% | 0% | ? | -14%
Cc1cccc(C(=O)Nc2ccc(S(=O)(=O)N(Cc3ccccc3)c3ccccc3)cc2)c1 | nt | nt | nt | nt | nt | 0%
COC(=O)c1cc(-c2ccc(Cl)cc2)n[nH]1 | -9% | 7% | nt | 3% | 11% | ?
Cc1cc(C(=O)Nc2ccon2)cs1 | 9% | 6% | ? | 2% | 11% | -2%
CCc1noc(C)c1C(=O)Nc1nc2c(C)cc(C)cc2s1 | -12% | 22% | nt | nt | -4% | 11µM*
c1ccc2c(N3CCCCC3)nc(N3CCOCC3)nc2c1 | -3% | -2% | -15% | 0% | -5% | -8%
CC(C)CC(=O)Nc1nnc(-c2ccco2)s1 | ? | 16µM* | 26% | 18% | 2.5µM* | ?
Cn1c(N2CCN(C(=O)Nc3ccc(F)cc3)CC2)nc2ccccc21 | -4% | -3% | -17% | -3% | -3% | -2%
COc1ccccc1Nc1nc2c(s1)CCC2 | 28% | 16% | -16% | 4% | 27% | 15µM*
CN(C)C(=O)c1cccn(Cc2ccc(C(F)(F)F)cc2)c1=O | -5% | 5% | 13% | 2% | -2% | -4%
COc1ccccc1C(=O)NCC(=O)OC(C)C(=O)NC(=O)NC1CCCCC1 (centres undefined) | -1% | 0% | -3% | -3% | -1% | -2%
CC1CCc2c(sc3[nH]c(=S)n(C)c(=O)c23)C1 (centres undefined) | 12% | -6% | nt | nt | 23% | 19µM*
Fc1ccccc1C1CCN(Cc2nc(CC3CC3)no2)C1 (centres undefined) | ? | ? | nt | nt | ? | 17µM*
CNc1nc(-c2ccc3c(c2)CCN3C(=O)c2ccccc2C)cs1 | 4µM* | ? | 22µM* | -8% | 2.2µM* | 7.6µM*
O=C(Nc1ccccc1)OCCOc1ccccc1 | 4µM* | 12µM* | ? | -1% | 0.89µM* | 11µM*
CC(C)c1ccc(N=C2NN=C(c3cccs3)CS2)cc1 | 2µM* | ? | 13µM* | -5% | 0.71µM* | 6µM*
CC1CN(S(=O)(=O)c2cccc(C(=O)NN3CCN(C)CC3)c2)CC(C)O1 (centres undefined) | -4% | 2% | 7% | 0% | -2% | 5%
CCOc1ccc(N2CC(C(=O)NCCc3ccccc3)CC2=O)cc1 (centres undefined) | 0% | -3% | nt | nt | -5% | 1%
CCOC(=O)c1[nH]c(C)c(C(=O)Nc2ccc(C)cc2C)c1C | -32% | 6% | ? | -1% | -23% | 2%
O=C(Nc1ccc2nccnc2c1)Nc1ccccc1Cl | ? | -2% | nt | nt | ? | ?
Cc1nn(C)c(C)c1CCC(=O)N1CCCC(C(=O)c2cccc(OC(C)C)c2)C1 (centres undefined) | 8% | 0% | nt | nt | 1% | -13%
Cc1cc(C)c(N=Cc2c(O)c3ccccc3oc2=O)c(C)c1 | 17% | ? | nt | nt | 2% | 3.8µM*
COc1cc2nc(-c3ccccc3C)oc(=O)c2cc1OC | -1% | -1% | nt | nt | -2% | ?
Fc1ccc(C2=CC(c3ccc(F)cc3)n3c(nc4ccccc43)N2)cc1 (centres undefined) | nt | nt | nt | nt | nt | 11µM*
SMILES | NPC1 promoter act | ELG1 genotox | SMN2 splice enh | KinaseGlo FLuc | Rab9 promoter act | FLuc counter
C/C(=N\NS(=O)(=O)c1ccc([N+](=O)[O-])cc1)c1ccc2c(c1)OCO2 | -3% | 2% | nt | nt | 6% | -2%
COc1cccc(C(=O)Nc2cccc(NC(=O)c3ccc(Cl)cc3Cl)c2)c1 | nt | nt | -9% | nt | nt | 7.6µM*
O=C(Nc1ccc2oc(-c3ccccc3)nc2c1)c1ccccc1F | ? | 19% | 13µM* | 2% | 2.5µM* | ?
NS(=O)(=O)c1ccc(NC(=O)Nc2ccc3c(c2)OCO3)cc1 | ? | ? | nt | nt | ? | 15µM*
N#Cc1nc(-c2ccc(F)cc2)oc1NCc1ccco1 | 12% | 5% | nt | nt | 15% | ?
CCCCCCSc1nsc(NC(C)=O)n1 | ? | ? | 19% | -2% | ? | ?
COc1cc(OC)c(OC)cc1/C=C1/Cc2ccccc2C1=O | -9% | 3% | nt | nt | -4%[1.84 µM] | 5%
Cc1ccc(/C=C/C(=O)CCC(=O)O)cc1 | 22% | 13% | nt | 1% | ? | 6.7µM*
CC(C)N=c1scc(-c2ccco2)n1/N=C/c1ccc(O)c(O)c1 | 3% | ? | ? | -5% | -19% | 9.5µM*
Cc1cccc(Cc2cnc(NC(=O)C3=NCCN3)s2)c1 | 1% | -7% | 18% | -1% | 25% | 0%
O=C1/C(=C/C=C/c2ccco2)SC(=S)N1c1ccc(O)cc1 | 5% | 8% | nt | nt | 6% | 21µM*
N#CC1=C(N)N(c2ccc(F)cc2)C2=C(C1c1ccc(O)cc1)S(=O)(=O)CC2 (centres undefined) | 0% | 1% | -31% | ? | 1% | 21µM*
COc1cc(/C=C/c2ccc3cccc(O)c3n2)cc(Cl)c1OC | 0.63µM* | 21µM* | nt | nt | 0.71µM* | 2.7µM*
COc1ccc(Nc2oc(COc3cccc(C)c3)nc2C#N)cc1 | ? | 16µM* | 19% | -2% | ? | 5.4µM*
COc1cc(Cl)c(C)cc1NC(=O)c1ccc2c(Cl)c3c(nc2c1)CCC3 | nt | nt | ? | nt | nt | -5%
COCC(=O)N1CCC2(CC1)CN(Cc1nccs1)C2 | nt | nt | -9% | -9% | nt | nt
O=C(CCc1nnc(CCCc2ccccc2)o1)NC(C1CC1)C1CC1 | ? | 21µM* | 14µM* | -4% | 2.8µM* | 12µM*
O=C(Nc1ccc(N2CCN(C(=O)c3cccs3)CC2)cc1)c1cccc(F)c1 | -3% | -11% | nt | nt | 3% | -6%
O=C(CSc1nnc(CNc2ccc(F)cc2)n1Cc1ccccc1)NCc1ccccc1 | 1% | -7% | -2% | -1% | 0% | 0%
CCCc1cc(NCC2CCCO2)n2c(nc3ccccc32)c1C#N (centres undefined) | -6% | -15% | -5% | 14% | -6% | 17µM*
CCOc1ccc(NC(=O)c2ccc3c(SCC(=O)O)c4c(nc3c2)CCC4)cc1 | nt | nt | -65% | nt | nt | 24µM*
O=C(Nc1ccc2c(c1)OCCO2)c1cccc(S(=O)(=O)N2CCCCC2)c1 | -2% | 9% | -10% | -2% | -6% | ?
Cn1c(-c2ccccc2F)cc2onc(-c3ccccc3)c2c1=O | 0.32µM* | 0.46µM* | nt | nt | 0.4µM* | 0.54µM*
